Bioassay records as filed in PubChem.
Most compounds without a hit are left out; they make up all but 10% or so of the library.
Sfp PPTase inh: Sfp phosphopantetheinyl transferase inhibition; Biochemical Sfp PPTase activity, qHTS; Potency, µM, for inactives: largest response in the series, negative = inhibition, actives largely listed as inhibitors; 3.5% of 310,000 active;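 also: the enzyme is Sfp with the accession as filed and its product quenches rhodamine fluorescence; potency is read from the fitted curve at half-maximal effect; 0% = enzyme reaction without inhibitor and -100% = no enzyme wells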
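Fluorescence-quenching assay: 15 nM Sfp-PPTase preincubated 15 min at room temperature with compound, then 5 uM rhodamine-CoA and 12.5 uM BHQ-2-labelled YbbR peptide added. Fluorescence (ex 525/em 598 nm) read at start and after 30 min; difference gives rate.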
MmCpn inh: inhibitors of Methanococcus maripaludis chaperonin TRiC (MmCpn). purified Mm-Cpn ATPase, ADP Transcreener TR-FRET. Potency, µM (series often up to 76.9 µM), for inactives: at the top dose activity, negative = inhibition, usual class: inhibitors. 0.031% of 330,000 active. AID 504842; also: potency is read from the fitted curve at half-maximal effect; nearly all actives have a fitted effect of over 80% in size
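TR-FRET (320 nm excitation; 590 and 665 nm emission) reports ADP made from 10 uM ATP by 25 nM enzyme; compounds were preincubated 10 min, reaction run 30 min, both at 37°C.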
VDR inhibitor: inhibitors of human vitamin D receptor; P11473; 0.93% of 400,000 active; Potency, µM, inactives show max response, negative = inhibition, actives largely listed as inhibitors; AID 504847; VDR-SRC2-3 peptide fluorescence polarization, 2 h; also: potency is read from the fitted curve at half-maximal effect
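FP read-out; VDR + SRC2-3 coactivator peptide; 23 nl compound by pintool; 2 h RT incubation; reagents held at 4 deg C, protected from light.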
CCT chaperon mod: modulators of cytosolic chaperonin (CCT/TRiC) activity | 0.3% of 360,000 active | activity change, % (no concentration beside the values), hits read low | purified chaperonin ATPase assay, HTRF ADP detection, 30 min; in the data active = activity change below about -30%
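First, chaperonin was dispensed at 40 nM or 20 nM final depending on batch activity. Next, compounds were pinned at 76 uM and ATP added at 10 uM. After 30 min at 37 °C, ADP detection reagents ran 30 min at ambient temperature.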
G9a inh: G9a (human) methyltransferase inhibition; G9a H3K9 monomethylation, AlphaScreen, 2 h; Potency, µM (series often up to 102 µM), for the others: at the top dose activity, negative = inhibition, usual class: inhibitors; 8.8% of 350,000 active; also: potency is read from the fitted curve at half-maximal effect; nearly all actives have a fitted effect of over 75% in size
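Signal arises when biotinylated H3K9 peptide, once monomethylated, bridges streptavidin donor and antibody-captured acceptor beads. Enzyme at 20 nM was preincubated 15 min with test compounds; peptide 500 nM and SAM 20 uM then reacted for 2 h.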
PLK1 PBD block: blocks phosphopeptide binding to human PLK1 polo-box domain; P53350; Plk1 PBD binding of FITC phosphopeptide, fluorescence polarization; Potency, µM, inactives show max response, negative = inhibition, actives largely listed as inhibitors; 2.8% of 360,000 active; AID 720504; also: potency is read from the fitted curve at half-maximal effect; series mostly up to about 57 µM; nearly all actives have a fitted effect of over 65% in size
Target sequence (P53350 whole entry, looked up, the tested form may be a part): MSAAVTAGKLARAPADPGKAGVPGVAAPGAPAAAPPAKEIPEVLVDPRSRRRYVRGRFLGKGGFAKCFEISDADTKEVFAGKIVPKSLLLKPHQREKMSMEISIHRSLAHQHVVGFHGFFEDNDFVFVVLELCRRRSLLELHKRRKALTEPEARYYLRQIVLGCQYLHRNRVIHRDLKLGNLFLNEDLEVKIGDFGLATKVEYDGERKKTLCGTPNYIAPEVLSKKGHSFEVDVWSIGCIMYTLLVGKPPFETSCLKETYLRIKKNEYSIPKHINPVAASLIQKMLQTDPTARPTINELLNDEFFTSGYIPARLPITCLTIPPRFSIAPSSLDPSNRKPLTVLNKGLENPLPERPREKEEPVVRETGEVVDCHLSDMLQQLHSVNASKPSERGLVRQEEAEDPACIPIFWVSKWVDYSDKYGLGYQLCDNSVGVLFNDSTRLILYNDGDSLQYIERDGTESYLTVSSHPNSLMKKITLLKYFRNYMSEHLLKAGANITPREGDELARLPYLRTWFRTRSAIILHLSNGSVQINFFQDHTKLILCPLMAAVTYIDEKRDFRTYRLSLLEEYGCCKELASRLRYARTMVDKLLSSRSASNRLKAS
* marks the source's active call; other numbers are inactive results; u = inconclusive; x = no result shown; [ ] = another dose, or the depositor's remark. Unless noted, calls follow the shape of the dose curve; as a rule, active = well fitted curve in the direction sought with a large enough effect; inconclusive = small, poorly fitted or top-dose-only effect, or another doubt; inactive = no such curve, though single readings can be large; an effect the other way counts as inactive or inconclusive. Unless noted, % is scaled to controls: 0 for no effect and ±100 for the full control effect.

SMILES	Sfp PPTase inh	MmCpn inh	VDR inhibitor	CCT chaperon mod	G9a inh	PLK1 PBD block
Cc1cccc(NC(=O)CSc2nc(=O)n(Cc3cccnc3)c3c2CCC3)c1C	x	x	6%	x	6%[59 µM]	x
CN(CCOc1ccccc1)CC(O)COCc1ccccc1F (configuration not stated)	0%	0%	-2%	2	10µM*	-12%
COc1ccc(NC(=S)N2CCN(C(=O)c3ccco3)CC2)c(OC)c1	40µM*	-1%	-2%	-2	u	u
Cc1[nH]n(-c2cccc3ccccc23)c(=O)c1/C=N/c1sc2c(c1C#N)CCC2	79µM*	5%	-3%	-5	u	u
COc1ccccc1-n1cnnc1SCC(=O)Nc1nc(C)c(Cl)cc1Cl	10%	u	6%	1	-5%[59 µM]	-2%
CN1C(=O)C2C(c3ccc(N(C)C)cc3)=NN(Cc3ccccc3)C2C1=O (configuration not stated)	4%	1%	-2%	0	4µM*	-2%
COc1ccc2c(c1)c1c(c(=O)n(-c3ccc(OC)c(OC)c3)c(=O)n1Cc1ccc(F)cc1)n2C	x	x	9%	x	-3%[59 µM]	x
COc1ccc2[nH]c(=O)c(CNc3cccc(C)c3)cc2c1	10µM*	1%	-2%	-1	u	-3%
CN(C)c1ccc(N=Nc2ccccc2C(=O)OCC(=O)NC2CCCC2)cc1	-15%	-1%	-7%	-2	11µM*	15%
C=Cc1ccc(Cn2c(C)c(CNCc3cccc(Br)c3)c(C(=O)O)c2C)cc1	x	x	9%	x	3%[59 µM]	x
CCCCCCCCC#CCC#CCC#CCCCC(=O)O	4%	x	-24%	x	21%[59 µM]	x
CCC(=O)Nc1ccc(C(=O)NNC(=O)C2CCCCC2)cc1	-5%	1%	14%	0	45µM*	-7%
CCCCc1ccc(/C=C2\C(=O)c3ccccc3C(O)=C2C(=O)OCC)cc1	3.2µM*	0%	x	x	6.3µM*	x
COc1ccc(CNc2cc(-c3cccc(NS(C)(=O)=O)c3)ncn2)c(OC)c1	-3%	x	-5%	x	10%[0.501 µM]	x
CCn1c(CSc2nc3ccccc3[nH]2)nc2cc(C(=O)O)ccc21	3%	-5%	u	-1	-45%[12.7 µM]	-19%
O=C(c1cccc(N2C(=O)c3ccccc3C2=O)c1)N1CCCCCC1	-17%	-3%	-21%	2	22µM*	-7%
CNC(=S)N(Cc1ccc(OC)cc1)Cc1cc2cccc(C)c2[nH]c1=O	6%	0%	u	-8	25%	13µM*
CCOC(=O)Cc1csc(N/C(=N/S(=O)(=O)c2ccc(Cl)cc2)c2ccccc2)n1	12%	0%	u	0	u	21µM*
CN1c2ccccc2C(C)(C)C12C=Nc1c(cc(N3CCOCC3)c3ccccc13)O2 (configuration not stated)	-8%	0%	-21%	-3	45µM*	-4%
Cc1cc(C)c2nc(SC(C)C(=O)NCC(=O)Nc3ccc(F)c(F)c3F)cc(C)c2c1 (configuration not stated)	-5%	-1%	13%	0	18µM*	u
CCN1CCN(Cc2ccc(NC(=O)Nc3ccc(OC)cc3)cc2)CC1	9%	-3%	-14%	0	17%[59 µM]	-2%
CCc1cc2c(SCC(=O)c3ccc(C)cc3)ncnc2s1	9%	-1%	8%	-2	25%[59 µM]	30µM*
COc1ccccc1CCNC(=O)c1ccc(NC(=O)N2CC(C)Sc3ccccc32)cc1 (configuration not stated)	x	x	8%	x	3%[59 µM]	x
COc1cc(NC(=O)c2cc3c(=O)n(Cc4ccco4)ccc3nc2C)cc(OC)c1OC	x	x	2%	x	0%[59 µM]	x
Nn1c(C2COc3ccccc3O2)n[nH]c1=S (configuration not stated)	7.1µM*	1%	u	2	2.8µM*	17µM*
Cc1ccccc1COC(=O)CNC(=O)c1sc2ccccc2c1Cl	x	-20%	-4%	0	21%	0%
CCc1nn(CC(=O)NC(C)C)c(=O)c2cc3cc(F)ccc3n12	x	x	-3%	x	-10%[59 µM]	x
CCN1CCN(c2ccc(S(=O)(=O)N3CCCCC3)cc2NC(=O)c2cccc(Cl)c2)CC1	x	-1%	-16%	1	32µM*	-9%
